From PubChem BioAssay
BAZ2B inh: qHTS Assay for Inhibitors of BAZ2B | AID 504333, 2011 | AlphaScreen BAZ2B-H3K14Ac peptide displacement | 360,000 compounds, 4.4% hits | Potency, µM (doses to about 114 µM), for inactives: at the top dose activity change, negative = inhibition, hits mostly inhibitors; also: % is scaled to controls: 0 for no effect and ±100 for the full control effect; nearly all actives have a fitted effect of over 60% in size
Target sequence (Q9UIF8 whole entry, looked up): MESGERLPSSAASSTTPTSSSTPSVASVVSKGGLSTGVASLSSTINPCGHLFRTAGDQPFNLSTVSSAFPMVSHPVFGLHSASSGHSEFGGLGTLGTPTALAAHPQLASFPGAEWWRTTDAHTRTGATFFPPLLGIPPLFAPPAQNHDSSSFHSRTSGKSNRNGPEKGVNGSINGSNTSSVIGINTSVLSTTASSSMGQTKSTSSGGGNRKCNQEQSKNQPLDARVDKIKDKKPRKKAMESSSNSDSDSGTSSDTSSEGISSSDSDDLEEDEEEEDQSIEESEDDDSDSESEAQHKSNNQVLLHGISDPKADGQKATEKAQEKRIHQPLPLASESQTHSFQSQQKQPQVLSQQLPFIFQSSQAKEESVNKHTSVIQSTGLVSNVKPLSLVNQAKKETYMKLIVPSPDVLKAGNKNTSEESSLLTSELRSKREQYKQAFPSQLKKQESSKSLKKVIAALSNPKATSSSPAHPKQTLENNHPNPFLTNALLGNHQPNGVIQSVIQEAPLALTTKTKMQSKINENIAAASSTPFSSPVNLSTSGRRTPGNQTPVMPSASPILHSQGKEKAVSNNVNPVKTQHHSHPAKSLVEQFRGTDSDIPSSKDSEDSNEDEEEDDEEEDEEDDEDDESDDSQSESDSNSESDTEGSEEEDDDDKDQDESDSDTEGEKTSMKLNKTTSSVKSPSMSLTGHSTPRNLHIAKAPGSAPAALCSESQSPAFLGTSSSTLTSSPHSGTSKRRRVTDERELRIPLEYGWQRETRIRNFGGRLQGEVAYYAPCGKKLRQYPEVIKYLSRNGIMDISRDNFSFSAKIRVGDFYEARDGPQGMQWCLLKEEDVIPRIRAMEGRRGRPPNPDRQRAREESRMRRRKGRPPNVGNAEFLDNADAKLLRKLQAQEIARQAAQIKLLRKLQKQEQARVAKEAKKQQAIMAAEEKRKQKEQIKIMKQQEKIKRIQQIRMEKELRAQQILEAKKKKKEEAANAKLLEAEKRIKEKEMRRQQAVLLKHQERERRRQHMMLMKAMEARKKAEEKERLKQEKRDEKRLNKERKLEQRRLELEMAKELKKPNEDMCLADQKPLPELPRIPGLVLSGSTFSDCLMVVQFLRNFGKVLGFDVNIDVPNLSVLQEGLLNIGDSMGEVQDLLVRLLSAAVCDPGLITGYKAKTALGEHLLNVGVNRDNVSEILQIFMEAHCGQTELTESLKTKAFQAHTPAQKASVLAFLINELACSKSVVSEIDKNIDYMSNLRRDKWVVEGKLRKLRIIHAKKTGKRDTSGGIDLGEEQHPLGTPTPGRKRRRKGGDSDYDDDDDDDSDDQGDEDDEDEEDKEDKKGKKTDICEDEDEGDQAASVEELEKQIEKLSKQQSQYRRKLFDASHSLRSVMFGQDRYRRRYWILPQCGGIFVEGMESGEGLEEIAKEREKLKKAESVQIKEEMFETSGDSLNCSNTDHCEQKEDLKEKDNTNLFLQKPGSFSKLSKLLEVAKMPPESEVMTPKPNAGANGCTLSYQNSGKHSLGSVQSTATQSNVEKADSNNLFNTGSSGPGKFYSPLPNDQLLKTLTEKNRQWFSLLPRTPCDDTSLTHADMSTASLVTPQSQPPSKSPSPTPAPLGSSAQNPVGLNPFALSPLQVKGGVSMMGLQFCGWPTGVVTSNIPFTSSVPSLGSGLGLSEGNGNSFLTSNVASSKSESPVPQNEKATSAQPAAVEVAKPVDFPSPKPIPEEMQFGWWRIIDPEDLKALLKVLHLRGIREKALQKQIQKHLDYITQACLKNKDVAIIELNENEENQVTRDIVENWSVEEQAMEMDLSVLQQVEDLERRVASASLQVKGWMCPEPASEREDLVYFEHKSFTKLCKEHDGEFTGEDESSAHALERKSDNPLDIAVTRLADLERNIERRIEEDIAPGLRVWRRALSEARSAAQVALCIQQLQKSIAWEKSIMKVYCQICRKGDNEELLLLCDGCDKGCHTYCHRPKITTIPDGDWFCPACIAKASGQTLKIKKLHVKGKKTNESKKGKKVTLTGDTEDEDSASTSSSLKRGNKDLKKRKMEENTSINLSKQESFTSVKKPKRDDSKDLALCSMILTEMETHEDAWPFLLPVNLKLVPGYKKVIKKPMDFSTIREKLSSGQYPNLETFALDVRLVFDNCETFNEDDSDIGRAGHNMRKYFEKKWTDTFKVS
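BAZ2B (50 nM) with biotin-H3(5-23)K14Ac peptide (50 nM) in PBS pH 7.4, 0.01% Tween-20, preformed 30 min, then compound 30 min at room temperature; top concentration 110uM. AlphaScreen streptavidin donor/nickel chelate acceptor beads (10 ug/mL final), 20 min dark, signal read.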
JMJD2A Tudor: qHTS Assay for Inhibitors of JMJD2A-Tudor Domain; 390,000 compounds, 4.4% hits; Potency, µM (doses to about 114 µM), for inactives: at the highest dose activity change, negative = inhibition, most hits filed as inhibitors; Lysine-specific demethylase 4A (Homo sapiens), O75164; AlphaScreen JMJD2A-Tudor / H3K4me3 peptide binding; also: % is scaled to controls: 0 for no effect and ±100 for the full control effect; nearly all actives have a fitted effect of over 50% in size
HP1b chromo inh: HTS for Inhibitors of HP1-beta Chromodomain Interactions with Methylated Histone Tails. Chromobox protein homolog 1 (Homo sapiens), P83916. AlphaScreen HP1-beta / biotin-H3K9me3 peptide binding. Potency, µM (series often up to 114 µM), for inactives: at the top dose activity change, negative = inhibition, most hits filed as inhibitors. 390,000 compounds, 0.56% hits. AID 540317, 2011; also: nearly all actives have a fitted effect of over 70% in size
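Compound inhibition of the preformed complex between 50 nM HP1-beta and 50 nM biotinylated H3K9me3 peptide was read by AlphaScreen. Buffer was PBS pH 7.4 with 0.01% Tween-20. Incubations ran 30 min at room temperature, with 10 ug/mL donor/acceptor beads.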
G9a block: qHTS Assay for Inhibitors of Histone Lysine Methyltransferase G9a; Histone-lysine N-methyltransferase EHMT2 (Homo sapiens), Q96KQ7; G9a H3K9 monomethylation, AlphaScreen, 2 h; Potency, µM (titrated, usually from 102 µM), for the others: at the top dose activity, negative = inhibition, most hits filed as inhibitors; 350,000 compounds, 8.8% hits; AID 504332, 2011; also: % is scaled to controls: 0 for no effect and ±100 for the full control effect; nearly all actives have a fitted effect of over 75% in size
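Readings reflect AlphaScreen signal from monomethyl-H3K9 antibody detection. HMT at 20 nM; substrate b-H3K9 500 nM; cofactor SAM 20 uM; 2 h RT reaction; compounds tested as titrations in qHTS with 15 min preincubation.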
ALOX12 inh: Primary qHTS assay for inhibitors of human arachidonate 12S-lipoxygenase (ALOX12): Round 2 | Polyunsaturated fatty acid lipoxygenase ALOX12 (Homo sapiens), P18054 | purified 12hLO, xylenol orange hydroperoxide absorbance | Potency, µM (doses to about 108 µM), inactives show top-dose activity change, negative = inhibition, usual class: inhibitors | 580,000 compounds, 1.1% hits; also: % is scaled to controls: 0 for no effect and ±100 for the full control effect
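Purified human 12hLO at 150 nM in 25 mM Hepes, 0.01% Triton X-100, pH 7.0, preincubated 15 min at room temperature with compound. Reaction started with 40 uM arachidonic acid, 30 min at room temperature. Hydroperoxide measured by Fe-xylenol orange, 573/405 nm absorbance ratio.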
PLK1 PBD inh: qHTS for Inhibitors of PLK1-PDB (polo-like kinase 1 - polo-box domain): Primary Screen; Potency, µM, for the others: max response, negative = inhibition, hits mostly inhibitors; 360,000 compounds, 2.8% hits; Serine/threonine-protein kinase PLK1 (Homo sapiens), P53350; Plk1 PBD binding of FITC phosphopeptide, fluorescence polarization; also: series mostly up to about 57 µM; % is scaled to controls: 0 for no effect and ±100 for the full control effect; nearly all actives have a fitted effect of over 65% in size
* marks the source's active call; other numbers are inactive results; ? = inconclusive; · = no result given; ! = a repeat was not active; [ ] = remark or other dose. This is a sample that favours compounds with a hit; in the whole collection about 9% have one here. Calls follow the shape of the dose curve; as a rule, active = well fitted curve in the direction sought with a large enough effect; inconclusive = small, poorly fitted or top-dose-only effect, or another doubt; inactive = no such curve, though single readings can be large; an effect the other way counts as inactive or inconclusive. Potency is read from the fitted curve at half-maximal effect.

SMILES	BAZ2B inh	JMJD2A Tudor	HP1b chromo inh	G9a block	ALOX12 inh	PLK1 PBD inh
O=C(O)CSc1ncnc2sc(-c3ccccc3)cc12	-5%	-8%	20%	-8%	-17%	-12%
CCOC(=O)CCNC(=O)CNC(=O)OCc1ccccc1	7%	10%	47%	?	144%	-1%
OCC1(CCCc2ccccc2)CCN(Cc2cc(F)ccc2F)CC1	-17%	-21%	9%	-40%	-3%	-7%
O=C(O)c1ccc2cccnc2c1O	25µM*	10µM*	3%	·	15%	-14%
c1ccc(-c2csc3ncnc(N4CCN(Cc5ccc6c(c5)OCO6)CC4)c23)cc1	?	?	17%	11%[2.33 µM]	0%	-5%
CCOc1ccc(NC(=S)Nc2cccc3cnccc23)cc1	-14%	-13%	-11%	?	-24%	?
Cc1nnc(NC(=O)c2ccc3ccccc3c2)o1	28µM*	50µM*	31%	7%[59 µM]	0%	-3%
COc1ccc(OC)c(-c2csc(NC(=O)COC(=O)c3ccc(NC(=O)CC#N)cc3)n2)c1	40µM*	45µM*	-12%	11%[12.7 µM]	·	-3%
COc1ccc(CC(=O)OCC(=O)NC(=O)NC23CC4CC(CC(C4)C2)C3)cc1	-5%	-23%	15%	-13%[59 µM]	?	1%
Cc1cc(NC(=O)Cc2cccs2)no1	45µM*	18µM*	?	?	-71%	?
COc1cccc(N2C(=O)[C@H]3C(C(=O)c4cnccn4)=NN[C@H]3C2=O)c1	50µM*	50µM*	46%	?	14%	-12%
CC(C)c1ccc(C2CC(=O)N3CN(C)CSC3=C2C#N)cc1 (configuration not stated)	-33%	?	?	1.6µM*	·	4.7µM*
CN(CC(=O)NCCc1ccc(F)cc1)Cc1ccccc1	35%	12%	28%	9%[12.7 µM]	?	2%
COc1ccc(OCc2nc(C#N)c(N3CCN(c4ccc(OC)cc4)CC3)o2)cc1	?	?	-7%	11µM*	-1%	-1%
Cc1cc(NC(=O)Cn2nc(C(=O)O)c3ccccc3c2=O)ccc1Br	2%	?	0%	-5%	0%	-7%
CC(C)CNC(=O)c1cccc2c(-c3ccc(F)c(F)c3)coc12	·	·	·	·	-23%	-4%
Cc1cc2c(Nc3ccc(O)cc3)ncnc2s1	?	-13%	37%	56µM*	?	-2%
Cc1nc2sc3c(c2c(=O)o1)CCCC3	-31%	-24%	15%	45µM*	?	-22%
CC(=O)Oc1cc(C(=O)OCC(=O)N2CCc3ccccc3C2)cc(OC(C)=O)c1OC(C)=O	·	1.6µM*	?	·	?	?
COc1ccc(-c2nc(CS(=O)(=O)CC(=O)NCCc3ccc(Cl)cc3)c(C)o2)cc1	·	·	·	·	-3%	·
CC1CCCN(CC(=O)Nc2ccc(S(=O)(=O)N3CCCCC3)cc2)C1 (configuration not stated)	6%	-13%	26%	-7%[59 µM]	-25%	-2%
O=C(CN1CCOC1=O)N1CCCC(N2CCN(c3cccc(C(F)(F)F)c3)CC2)C1 (configuration not stated)	-10%	-18%	27%[57 µM]	-17%	5%	-10%
O=C(COC(=O)CSc1ccc([N+](=O)[O-])cc1)NC1CCCCCCC1	-8%	?	?	45µM*	?	24µM*
COc1ccccc1N(Cc1cc(=O)[nH]c2ccccc12)C(=O)c1cccc([N+](=O)[O-])c1	?	-15%[11.4 µM]	-20%	·	16%	30µM*
Cc1ccc2nc(N(CCCN(C)C)C(=O)c3ccc(S(=O)(=O)N4CCCCCC4)cc3)sc2c1	?	?	-4%	-28%	?	0%
SMILES	BAZ2B inh	JMJD2A Tudor	HP1b chromo inh	G9a block	ALOX12 inh	PLK1 PBD inh
CCOC(=O)C(=O)NNc1ccc(C)cc1	3%	-6%	30%	?	-8%	4%
COc1cccc(C(=O)/C=C/Nc2ccc(S(=O)(=O)Nc3cc(OC)nc(OC)n3)cc2)c1	?	-20%	16%	79µM*	-28%	-22%
O=C(Nc1ccc(N2CCOCC2)c(C(=O)O)c1)c1ccco1	-1%	·	·	56µM*	·	·
CCCCC(=O)NNC(=S)NC(=O)c1ccc([N+](=O)[O-])cc1	?	32µM*	?	2.8µM*	?	24µM*
COc1ccccc1NC(=O)Nc1nc(CC(=O)Nc2ccc(OC)c(OC)c2)cs1	1%	-8%	14%	20%[2.33 µM]	-7%	-3%
Cc1[nH]c2ccc(C(=O)N3CCN(c4ccc(F)cc4)CC3)cc2c1C	35µM*	50µM*	-24%	79µM*	?	1%
Cc1ccc(C(=O)N2CC(c3nnc(-c4ccc(C)cc4)o3)C3(CCOCC3)C2)cc1 (configuration not stated)	·	·	·	·	33%	·
CCn1c(NCc2ccco2)nc2c1c(=O)n(C)c(=O)n2C	4%	-2%	31%	-26%[59 µM]	-3%	2%
O=C(CSc1nc(-c2cccs2)nc2cc(=O)[nH]n12)Nc1ccccc1	56µM*	-24%	32%	17%[59 µM]	-16%	·
O=c1[nH]c(N2CCOCC2)nc2nccc(-c3ccccc3)c12	·	·	·	·	-34%	·
CCC1CN(C(=O)Nc2ccccc2C(F)(F)F)c2ccccc2S1 (configuration not stated)	-36%	?	0%	-18%[59 µM]	?	·
O=C(COc1ccc(Br)cc1)N1CCc2ccccc21	3%	6%	32%	71µM*	118%	5%
